Substitutions are numbered along the chain they refer to.
Tests used:
Assay in all cases: yeast three-hybrid, YBZ-1, SC-Leu-His + 0.5 mM 3-AT, 4 days
Conditions in all cases: tags: N-Gal4 AD-HA kept; label: inside an RPR1-promoter hybrid RNA with tandem MS2 sites; ssRNA
PUM1 PUF domain R1-GPK = PUM1 PUF domain R1-GPK (Homo sapiens, UniProt Q14671 828-1176, S863G;R864P;Q867K)
Procedure, shortened: (§1)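 A centromeric plasmid in strain YBZ-1 co-expressed Pumilio-1 PUF domain libraries, randomized at the three base-contacting residues of each repeat, with matching RNA elements; the strain carries a LexA–MS2 coat fusion and a HIS3 reporter. After four days on SC-Leu (input) or SC-Leu-His + 0.5 mM 3-AT (selection), the repeat regions were PCR-amplified and Illumina-sequenced. The interaction score is the log change in variant frequency from input to selection, using log2 and a pseudocount of 1 where absent.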

PUM1 PUF domain R4-GYP = PUM1 PUF domain R4-GYP (Homo sapiens, UniProt Q14671 828-1176, N971G;H972Y;Q975P)
Procedure, shortened: as §1

PUM1 PUF domain R4-DFR = PUM1 PUF domain R4-DFR (Homo sapiens, UniProt Q14671 828-1176, N971D;H972F;Q975R)
Procedure, shortened: as §1

PUM1 PUF domain R5-AAR = PUM1 PUF domain R5-AAR (Homo sapiens, UniProt Q14671 828-1176, C1007A;R1008A;Q1011R)
Procedure, shortened: as §1

PUM1 PUF domain R1-KFV = PUM1 PUF domain R1-KFV (Homo sapiens, UniProt Q14671 828-1176, S863K;R864F;Q867V)
Procedure, shortened: as §1

PUM1 PUF domain R6-LYA = biological target: T1, PUM1 PUF domain R6-LYA (Homo sapiens, UniProt Q14671 828-1176, N1043L;Q1047A)
T1 sequence: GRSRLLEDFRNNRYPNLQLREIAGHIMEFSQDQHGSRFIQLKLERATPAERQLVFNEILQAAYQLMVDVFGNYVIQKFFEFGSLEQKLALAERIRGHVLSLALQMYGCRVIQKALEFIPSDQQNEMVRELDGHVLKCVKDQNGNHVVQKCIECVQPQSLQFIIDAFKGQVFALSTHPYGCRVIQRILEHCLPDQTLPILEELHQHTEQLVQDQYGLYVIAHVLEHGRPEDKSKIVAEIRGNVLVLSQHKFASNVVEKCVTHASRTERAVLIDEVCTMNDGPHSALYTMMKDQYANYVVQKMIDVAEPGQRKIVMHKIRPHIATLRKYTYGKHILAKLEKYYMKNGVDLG
Procedure, shortened: as §1

PUM1 PUF domain R6-KWC = biological target: T2, PUM1 PUF domain R6-KWC (Homo sapiens, UniProt Q14671 828-1176, N1043K;Y1044W;Q1047C)
T2 sequence: T1 sequence with L216K, Y217W, A220C
Procedure, shortened: as §1

PUM1 PUF domain R8-HFL = PUM1 PUF domain R8-HFL (Homo sapiens, UniProt Q14671 828-1176, N1122H;Y1123F;Q1126L)
Procedure, shortened: as §1

PUM1 PUF domain R8-DYR = PUM1 PUF domain R8-DYR (Homo sapiens, UniProt Q14671 828-1176, N1122D;Q1126R)
Procedure, shortened: as §1

PUM1 PUF domain R8-KRH = PUM1 PUF domain R8-KRH (Homo sapiens, UniProt Q14671 828-1176, N1122K;Y1123R;Q1126H)
Procedure, shortened: as §1

PUM1 PUF domain R8-HFP = PUM1 PUF domain R8-HFP (Homo sapiens, UniProt Q14671 828-1176, N1122H;Y1123F;Q1126P)
Procedure, shortened: as §1

PUM1 PUF domain R8-PYC = PUM1 PUF domain R8-PYC (Homo sapiens, UniProt Q14671 828-1176, N1122P;Q1126C)
Procedure, shortened: as §1

PUM1 PUF domain R1-TKK = PUM1 PUF domain R1-TKK (Homo sapiens, UniProt Q14671 828-1176, S863T;R864K;Q867K)
Procedure, shortened: as §1

PUM1 PUF domain R3-VRH = PUM1 PUF domain R3-VRH (Homo sapiens, UniProt Q14671 828-1176, C935V;Q939H)
Procedure, shortened: as §1

PUM1 PUF domain R6-RWL = biological target: T3, PUM1 PUF domain R6-RWL (Homo sapiens, UniProt Q14671 828-1176, N1043R;Y1044W;Q1047L)
T3 sequence: T1 sequence with L216R, Y217W, A220L
Procedure, shortened: as §1

PUM1 PUF domain R6-CWL = biological target: T4, PUM1 PUF domain R6-CWL (Homo sapiens, UniProt Q14671 828-1176, N1043C;Y1044W;Q1047L)
T4 sequence: T1 sequence with L216C, Y217W, A220L
Procedure, shortened: as §1

PUM1 PUF domain R3-RPQ = PUM1 PUF domain R3-RPQ (Homo sapiens, UniProt Q14671 828-1176, C935R;R936P)
Procedure, shortened: as §1

PUM1 PUF domain R3-LWI = PUM1 PUF domain R3-LWI (Homo sapiens, UniProt Q14671 828-1176, C935L;R936W;Q939I)
Procedure, shortened: as §1

PUM1 PUF domain R3-SSD = PUM1 PUF domain R3-SSD (Homo sapiens, UniProt Q14671 828-1176, C935S;R936S;Q939D)
Procedure, shortened: as §1

[1] = biological target: PUM1 PUF domain R1-QFR R2-VFQ R7-NPG (Homo sapiens, UniProt Q14671 828-1176, S863Q;R864F;Q867R;N899V;Y900F;S1079N;N1080P;E1083G)
Procedure, shortened: as §1

GGCUAGAACUAGUGGAUCCCCCGGCGCCCGGCGGCUCGAGCCCGGGUAAGUGUAAAUGGUCUGCAUGCCGCCGGGCGCCAUGCCUGCAGGUCGACUCUAGAAAACAUG
binding signal (PUM1 PUF domain R1-GPK): 0.78 log2 enrichment (interaction score)

GGCUAGAACUAGUGGAUCCCCCGGCGCCCGGCGGCUCGAGCCCGGGUAAGUGUACAUAGUCUGCAUGCCGCCGGGCGCCAUGCCUGCAGGUCGACUCUAGAAAACAUG
binding signal (PUM1 PUF domain R4-GYP): 5.39 log2 enrichment (interaction score)
binding signal (PUM1 PUF domain R4-DFR): 5.83 log2 enrichment (interaction score)

GGCUAGAACUAGUGGAUCCCCCGGCGCCCGGCGGCUCGAGCCCGGGUAAGUGUCAAUAGUCUGCAUGCCGCCGGGCGCCAUGCCUGCAGGUCGACUCUAGAAAACAUG
binding signal (PUM1 PUF domain R5-AAR): 4.02 log2 enrichment (interaction score)

GGCUAGAACUAGUGGAUCCCCCGGCGCCCGGCGGCUCGAGCCCGGGUAAGUGUAAAUUGUCUGCAUGCCGCCGGGCGCCAUGCCUGCAGGUCGACUCUAGAAAACAUG
binding signal (PUM1 PUF domain R1-GPK): 2.87 log2 enrichment (interaction score)
binding signal (PUM1 PUF domain R1-KFV): 3.92 log2 enrichment (interaction score)

GGCUAGAACUAGUGGAUCCCCCGGCGCCCGGCGGCUCGAGCCCGGGUAAGUGAAAAUAGUCUGCAUGCCGCCGGGCGCCAUGCCUGCAGGUCGACUCUAGAAAACAUG
binding signal (PUM1 PUF domain R6-LYA): 1.91 log2 enrichment (interaction score)
binding signal (PUM1 PUF domain R6-KWC): 6.72 log2 enrichment (interaction score)

GGCUAGAACUAGUGGAUCCCCCGGCGCCCGGCGGCUCGAGCCCGGGUAAGCGUAAAUAGUCUGCAUGCCGCCGGGCGCCAUGCCUGCAGGUCGACUCUAGAAAACAUG
binding signal (PUM1 PUF domain R8-HFL): 2.79 log2 enrichment (interaction score)
binding signal (PUM1 PUF domain R8-DYR): 3.04 log2 enrichment (interaction score)
binding signal (PUM1 PUF domain R8-KRH): 2.93 log2 enrichment (interaction score)
binding signal (PUM1 PUF domain R8-HFP): 6.79 log2 enrichment (interaction score)
binding signal (PUM1 PUF domain R8-PYC): 3.77 log2 enrichment (interaction score)

GGCUAGAACUAGUGGAUCCCCCGGCGCCCGGCGGCUCGAGCCCGGGUAAGUGUAUAUAGUCUGCAUGCCGCCGGGCGCCAUGCCUGCAGGUCGACUCUAGAAAACAUG
binding signal (PUM1 PUF domain R4-GYP): 7.06 log2 enrichment (interaction score)
binding signal (PUM1 PUF domain R4-DFR): 6.14 log2 enrichment (interaction score)

GGCUAGAACUAGUGGAUCCCCCGGCGCCCGGCGGCUCGAGCCCGGGUAAGUGUAAAUCGUCUGCAUGCCGCCGGGCGCCAUGCCUGCAGGUCGACUCUAGAAAACAUG
binding signal (PUM1 PUF domain R1-GPK): 4.33 log2 enrichment (interaction score)
binding signal (PUM1 PUF domain R1-TKK): 3.92 log2 enrichment (interaction score)

GGCUAGAACUAGUGGAUCCCCCGGCGCCCGGCGGCUCGAGCCCGGGUAAGUGUAAAUAGUCUGCAUGCCGCCGGGCGCCAUGCCUGCAGGUCGACUCUAGAAAACAUG
binding signal (PUM1 PUF domain R6-LYA): 2.58 log2 enrichment (interaction score)
binding signal (PUM1 PUF domain R8-DYR): 0.87 log2 enrichment (interaction score)
binding signal (PUM1 PUF domain R4-GYP): 5.1 log2 enrichment (interaction score)
binding signal (PUM1 PUF domain R3-VRH): 4.55 log2 enrichment (interaction score)
binding signal (PUM1 PUF domain R6-RWL): 5.11 log2 enrichment (interaction score)
binding signal (PUM1 PUF domain R6-CWL): 3.76 log2 enrichment (interaction score)

GGCUAGAACUAGUGGAUCCCCCGGCGCCCGGCGGCUCGAGCCCGGGUAAGUGUAAUUAGUCUGCAUGCCGCCGGGCGCCAUGCCUGCAGGUCGACUCUAGAAAACAUG
binding signal (PUM1 PUF domain R3-RPQ): 3.45 log2 enrichment (interaction score)

GGCUAGAACUAGUGGAUCCCCCGGCGCCCGGCGGCUCGAGCCCGGGUAAGUGUAAGUAGUCUGCAUGCCGCCGGGCGCCAUGCCUGCAGGUCGACUCUAGAAAACAUG
binding signal (PUM1 PUF domain R3-LWI): 3.8 log2 enrichment (interaction score)
binding signal (PUM1 PUF domain R3-SSD): 2.19 log2 enrichment (interaction score)

GGCUAGAACUAGUGGAUCCCCCGGCGCCCGGCGGCUCGAGCCCGGGUAAGUGUUAAUAGUCUGCAUGCCGCCGGGCGCCAUGCCUGCAGGUCGACUCUAGAAAACAUG
binding signal (PUM1 PUF domain R5-AAR): 1.62 log2 enrichment (interaction score)

GGCUAGAACUAGUGGAUCCCCCGGCGCCCGGCGGCUCGAGCCCGGGUAAGUUUAAAACGUCUGCAUGCCGCCGGGCGCCAUGCCUGCAGGUCGACUCUAGAAAACAUG
binding signal [1]: 6.82 log2 enrichment (interaction score)
